Shown are actives, neighbours in structure and some others; about 7.5% of the full set was active somewhere.
Rab9 promoter act: Rab9 promoter activation; Potency, µM (doses to about 9.22 µM), for inactives: top-dose activation, negative = inhibition, most hits filed as activators; 2.8% of 320,000 active; Huh7 Rab9 promoter-luciferase reporter, luminescence, 24 h; note: % of control where 0% means no effect; nearly all actives have a fitted effect of over 60% in size
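Luciferase signal after 10 min detection reagent at ambient indicates Rab9 promoter upregulation; stably transfected Huh7 cells were treated 24 h with compound in DMSO at 37 °C, 5% CO2.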
ELG1 genotox: induces genotoxicity in HEK293T cells with luciferase-tagged ELG1; HEK293T ELG1-luciferase reporter, luminescence, 16 h; Potency, µM (titrated, usually from 46 µM), without a hit: top-dose activity change, positive = activation, hits mostly activators; 1.3% of 330,000 active; AID 504466; note: % of control where 0% means no effect; nearly all actives have a fitted effect of over 60% in size
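HEK293T cells expressing luciferase-tagged ELG1 were exposed to compound or DMSO vehicle for 16 hr at 37 °C and 5% CO2. Luciferase activity was then measured with ONE-Glo after 30 min at room temperature.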
KinaseGlo FLuc: blocks Kinase-Glo luciferase, a counter-screen artifact; Q27757; Kinase-Glo luciferase, ATP luminescence, 8 min; Potency, µM (doses to about 38.3 µM), without a hit: at the highest dose activity change, negative = inhibition, usual class: inhibitors; 0.28% of 200,000 active; note: % is set by controls: 0 for no effect and ±100 for the full control effect; nearly all actives have a fitted effect of over 60% in size
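Kinase-Glo luciferase light output from ATP and luciferin was measured with 10 uM ATP, within the enzyme's linear range. Buffer: 50 mM imidazole pH 7.2, 50 mM KCl, 7 mM MgCl2, 0.01% Tween 20, 0.05% BSA; luminescence read after 8 min at ambient temperature.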
FLuc counter: counter-screen for miR-21 project: firefly luciferase inhibitors or activators; P08659; purified FLuc, Km substrates, luminescence inhibition; Potency, µM (titrated, usually from 57.5 µM), for inactives: at the top dose activity change, negative = inhibition, actives largely listed as inhibitors; 6.9% of 360,000 active;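 note: plate controls were vehicle for no effect and reference inhibitor for full effect; nearly all actives have a fitted effect of over 55% in size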
Target sequence (P08659 whole entry, looked up): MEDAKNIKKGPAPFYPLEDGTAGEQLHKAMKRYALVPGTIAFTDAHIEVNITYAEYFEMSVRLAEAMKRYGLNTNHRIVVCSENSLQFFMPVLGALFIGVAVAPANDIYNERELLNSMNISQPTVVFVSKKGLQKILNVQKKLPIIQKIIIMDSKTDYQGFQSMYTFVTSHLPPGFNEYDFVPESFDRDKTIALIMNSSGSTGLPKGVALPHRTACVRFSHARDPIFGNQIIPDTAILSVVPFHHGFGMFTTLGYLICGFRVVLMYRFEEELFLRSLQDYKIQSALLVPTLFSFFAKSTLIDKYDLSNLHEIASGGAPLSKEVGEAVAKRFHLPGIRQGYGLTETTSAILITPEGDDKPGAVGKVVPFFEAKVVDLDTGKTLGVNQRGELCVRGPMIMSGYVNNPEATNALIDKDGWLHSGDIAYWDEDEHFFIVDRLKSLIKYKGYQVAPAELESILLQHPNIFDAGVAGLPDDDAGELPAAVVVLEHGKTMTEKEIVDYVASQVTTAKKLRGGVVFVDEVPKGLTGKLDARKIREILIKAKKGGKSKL
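Purified P. pyralis luciferase, 10 nM final, with Km-level 10 uM D-luciferin and 10 uM ATP in 50 mM Tris acetate pH 7.5, 10 mM Mg acetate, 0.01% Tween-20, 0.05% BSA; 6-point qHTS titration about 60 µM downward; luminescence read.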
SMN2 splice enh: increases expression of the SMN2 splice variant. HEK293 SMN2-luciferase splicing reporter, luminescence, 30-36 h. Potency, µM (series often up to 46.1 µM), inactives show at the top dose activity change, positive = activation, usual class: activators. 2.8% of 210,000 active; note: % of control where 0% means no effect; nearly all actives have a fitted effect of over 55% in size
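HEK293 cells carry an SMN2 minigene-luciferase reporter in which exon 7 inclusion puts luciferase in frame. Cells were seeded at 2000 cells/well, attached for 10-12 hours, then exposed to compounds for 30-36 hours at 37C before ONE-Glo luminescence.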
NPC1 promoter act: activators of NPC1 promoter; Potency, µM (top dose mostly 9.22 µM), inactives show top-dose activation, hits mostly activators; 2.4% of 320,000 active; Huh7 NPC1 promoter luciferase reporter, 24 h; note: % of control where 0% means no effect; nearly all actives have a fitted effect of over 60% in size
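Quantitative HTS used a cell-based reporter: Huh7 cells stably bearing the NPC1 promoter upstream of luciferase were treated with compounds for 24 h, and promoter activation was read as luminescence.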
An asterisk follows results filed as active; u = inconclusive; x = no result shown; [ ] = another dose, or the depositor's remark. Calls come from the whole dose curve; as a rule, active = well fitted curve in the direction sought with a large enough effect; inconclusive = small, poorly fitted or top-dose-only effect, or another doubt; inactive = no such curve, though single readings can be large; an effect the other way counts as inactive or inconclusive. Potency is the fitted concentration of half-maximal effect.

SMILES	Rab9 promoter act	ELG1 genotox	KinaseGlo FLuc	FLuc counter	SMN2 splice enh	NPC1 promoter act
Cn1sc(NC(=O)c2ccccc2Cl)nc1=O	-1%	4%	-4%	19µM*	u	-8%
CSc1ccc(CNC(=O)c2ccc(NC(=O)c3nsc4ccccc34)cc2)cc1	x	x	x	6µM*	x	x
N#Cc1ccc(C(=O)NC2CCCCCCC2)cc1	1.4µM*	u	x	21µM*	x	1.8µM*
Clc1cc(Br)ccc1OCCN1CCOCC1	-4%	1%	-3%	-13%	-1%	-3%
CC(NC(=O)C(C)(C)C)C(c1cccs1)N1CCOCC1 (configuration not stated)	-8%	0%	x	0%	x	0%
CCOc1ccc(/C=N/NC(=O)c2ccccc2C)cc1CN1CC2CC(C1)c1cccc(=O)n1C2 (configuration not stated)	1%	2%	x	3%	x	-1%
COc1c(C(=O)NNC(=O)c2ccccc2Cl)csc1Br	u	u	x	21µM*	x	3.5µM*
NC(=O)c1c(NC(=O)COC(=O)c2ccc(S(=O)(=O)Nc3ccccc3)cc2)sc2c1CCCC2	-2%	0%	2%	-1%	6%	0%
O=C(c1cc(Cl)c(=O)n(Cc2ccc(Cl)cc2)c1)N1CCOCC1	0%	3%	-5%	7%	3%	-6%
COc1ccc(C(=O)NCCC2=CCCCC2)cc1OC1CCN(C(C)C)CC1	-2%	14%	x	u	x	-2%
COc1cc(C(C)=O)ccc1OCC(=O)OCC(=O)c1cc(C)n(CC2CCCO2)c1C (configuration not stated)	-5%	2%	x	u	x	0%
CC(=O)c1c(C)[nH]c(C(=O)Nc2nc(C)cs2)c1C	0.11µM*	0.52µM*	-7%	0.6µM*	1.6µM*	1µM*
CC(=O)Nc1ccc(C(=O)OCc2ccccc2Br)cc1	u	15%	1%	u	9%	7%
Cc1ccc(-c2nnc(-c3cccc(NC(=O)c4cccs4)c3)o2)cc1	2%	-6%	2%	2.7µM*	-14%	29%
O=C(CCCn1ccc2cc(S(=O)(=O)N3CCCC3)ccc21)NCc1ccc(Cl)cc1	x	x	x	-18%	x	x
COc1ccc(-c2csc(NC(C)=O)n2)cc1OC	1%	15%	-1%	-11%[2.3 µM]	12%	5%
O=C(/C=C/c1ccc(OCc2cccc(Cl)c2)cc1)N1CCOCC1	5%	-1%	3%	u	-24%	1%
N#Cc1nc(-c2cccs2)oc1NCCc1ccccc1	7%	u	-2%	19µM*	-7%	18%
CCOc1ccc(CC(=O)NNC(=S)NC)cc1Br	-1%	3%	x	2%	x	-4%
O=C(COc1ccc(Cl)cc1Br)NC(=O)NC1CCCC1	3.2µM*	u	x	6µM*	x	3.5µM*
CCOC(=O)C1CCN(CC(=O)N(CC(C)C)c2c(N)n(CC(C)C)c(=O)[nH]c2=O)CC1	9%	u	6%	-3%	4%	-1%
C/C(=N\NC(=O)c1cccc(C)c1)c1cccc(NC(=O)c2ccco2)c1	-5%	3%	-3%	15µM*	4%	1%
O=C(CSc1nnc(NC(=O)c2ccccc2[N+](=O)[O-])s1)NCC1CCCO1 (configuration not stated)	4%	2%	x	17µM*	x	6%
Cc1ccc(CN2CCSc3ccc(C(=O)Nc4ccc(C)cc4)cc32)cc1	x	x	x	21µM*	u	x
Cc1ccc(C)c(C(=O)COc2ncnc3ccccc23)c1	18%	2%	-1%	u	14%	8%
SMILES	Rab9 promoter act	ELG1 genotox	KinaseGlo FLuc	FLuc counter	SMN2 splice enh	NPC1 promoter act
CN(C)c1ccc(/C=N/N2C(=O)c3ccccc3C2=O)cc1	10%	7%	x	0.43µM*	x	0%
COc1ccc2c(c1)OC[C@H]1[C@H]2N2C(=O)c3cc(Br)ccc3NC(=O)[C@@]2(C)[C@H]1c1ccccc1	-9%	4%	x	-1%	x	-8%
O=C(N/N=C/c1ccc(Sc2ccccn2)o1)c1cc2ccccc2cc1O	0%	13%	-2%	15µM*	u	-3%
CN(C)c1cc(O)c(C(=S)Nc2ccccc2)c(N(C)C)c1	20%	-4%	1%	24µM*	5%	24%
O=C(O)c1ccc(Cl)c(S(=O)(=O)Nc2cccc(C(=O)Nc3cccc(C(F)(F)F)c3)c2)c1	1%	1%	5%	15µM*	-5%	-1%
O=C(OCc1ccccc1)c1cccc(-c2nnn(Cc3ccccc3)n2)c1	17%	u	-6%	-3%	7.9µM*	27%
COc1ccc(-c2ccc(SCC(=O)N3c4ccccc4CC3C)nn2)cc1OC (configuration not stated)	-2%	-4%	0%	4.3µM*	u	11%
O=C(NCCCN1CCCCC1)c1cc(Sc2ccc(Cl)cc2)nc2ccccc12	x	x	x	-3%	x	x
COc1cccc(CNc2cnc3ccccc3c2)c1O	1.8µM*	12µM*	-4%	2.4µM*	3.5µM*	1.6µM*
CC1CCc2sc(C(=O)N3CCC(C(N)=O)CC3)cc2C1 (configuration not stated)	0.5µM*	u	x	17µM*	x	0.4µM*
COc1cccc(/C=C/C(=O)c2ccc(C)c([N+](=O)[O-])c2)c1	-4%	7%	0%	u	119%	-1%
CCCN(CCC)CCNC(=O)C1CCN(c2nc3ccc(CC)cc3s2)CC1	x	x	x	21µM*	24%	x
O=C(O)c1ccc(-c2nc(-c3ccc(Cl)c(Cl)c3)cs2)cc1	u	0%	-4%	13µM*	129%	3.2µM*
Cc1ccoc1C(=O)Nc1ccc(CC(=O)O)cc1	-4%	u	-29%	1.7µM*	u	-2%
CCOC(=O)CSc1nc2c(sc3ccccc32)c(=O)n1Cc1ccc(OC)cc1	x	x	x	-5%	x	x
Cc1ccc(SCCN2CCC(C(C)(C)C)CCC2=O)cc1 (configuration not stated)	22%	11%	x	u	x	20%
O=C(O)c1cccc(NC(=O)c2ccc3c(c2)C(=O)N(Cc2ccco2)C3=O)c1	-3%	1%	-2%	0.95µM*	x	0%
COc1cccc(/C=N/N=C(\N)c2nonc2N)c1O	2.5µM*	18µM*	-5%	u	u	u
Cc1ccsc1/C=N/NC(=O)c1cc(-c2ccncc2)nc2ccccc12	-28%	2%	-4%	-20%	-33%	-17%
COC(=O)CC1=C(C(=O)OC)[C@@H](c2ccccc2[N+](=O)[O-])C(C#N)=C(N)O1	-1%	-1%	x	1%	x	-3%
COc1ccccc1OCCn1c(SCC(=O)O)nc2ccccc21	6%	1%	x	2%	x	-2%
Cc1ccc2nc(Nc3nc(CSc4nnc(C)s4)cc(=O)[nH]3)nc(C)c2c1	-3%	5%	-2%	9.5µM*	x	-2%
O=C1c2ccccc2CCCC12N=NCC2c1cccc2ccccc12 (configuration not stated)	1%	-6%	-2%	-1%	-29%	-5%
Cc1nc(N)sc1N=Nc1ccc(F)cc1	u	12µM*	-2%	12µM*	12%	u
COc1ccc(NC(=O)N(C)C[C@H]2Oc3ccc(NC(=O)c4ccncc4)cc3C(=O)N([C@H](C)CO)C[C@@H]2C)cc1	x	4%	x	x	x	x
